Assay outcomes as filed in PubChem.
MPTP inh = inhibitors of mitochondrial permeability transition pore. isolated mouse mitochondria, Ca2+ swelling absorbance, 30 min. inhibition, % at 10 µM. hit rate 1.4% among 360,000;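 active = inhibition of 50% or more, scaled per plate between neutral and stimulator controls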;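 also: 0% = DMSO wells given calcium and 100% = 1 mM EGTA wells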
Platelet DG rel = platelet dense granule release activity | human platelet-rich plasma, SFLLRN dense granule ATP release, luminescence | inhibition, %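 (compounds screened at 7.5 µM in platelet-rich plasma)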 | hit rate 0.22% among 300,000 | AID 1663;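 active = mean replicate score, as percent of positive control, at or above 50; inconclusive = mean below 50 but at least one replicate at or above 50; inactive = mean and every replicate below 50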
HSF1 inhib = HSF1 inhibition | NIH3T3-HGL HSE-luciferase, MG132-induced, luminescence 8 h; stronger effect = lower value | activity change, negative = inhibition, % at 7.5 µM (by protocol) | hit rate 0.77% among 300,000;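 active = more than half of replicate wells show activity change below -50%, luminescence cut by over half; inconclusive = some wells, but at most half, below -50%; inactive = no replicate well below -50%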;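 also: luciferase reports HSF-1 transcriptional activity via heat shock element; 0% = median of DMSO wells and -100% = zero luminescence signal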
HSF1 activator = increases HSF-1 driven luciferase reporter signal. NIH3T3-HGL HSF-1 luciferase reporter, MG132, 8 h; 100% = twice DMSO control signal. activation, % at 9 µM. hit rate 1.7% among 300,000;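 active = mean replicate activation of at least 50% with a set share of replicates each reaching 50%; inconclusive = only one of those two conditions met; inactive = mean below 50% and too few replicates reaching it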;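 also: 0% = median of the neutral control wells and 100% = twice that signal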
dFosB act = enhances mouse delta FosB homodimer DNA binding; hit rate 0.99% among 340,000; activation, % at 25 µM; P13346; purified delta FosB, TAMRA-CDK5 oligo fluorescence polarization; percent of positive-control signal above neutral wells;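 active = mean activation above about 17%, with every replicate also reaching it, limit read from the data, passing the limit was not always enough; inconclusive = only one of the two conditions met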
HSP90 inh = inhibitors of HSP90 luciferase refolding in rabbit reticulocyte lysate; luciferase refolding luminescence, 3 h; inhibition, % at 5.6 µM; hit rate 0.91% among 290,000; AID 1789;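 active = inhibition above the screen-wide mean plus 3 SD, computed separately per campaign, cut at about 16% in these data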;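 also: 0% = DMSO wells and 100% = 60 µM geldanamycin wells; inhibitors lower the luminescence because luciferase stays unfolded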
HSP90 confirm = HSP90 inhibition, confirmation assay | hit rate 64% among 2,300 | rabbit reticulocyte lysate, luciferase refolding luminescence, 3 h | shares compounds with HSP90 inh | AID 1846 | inhibition, % at 5.9 µM; in the data active = inhibition above about 18%;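 also: 0% = vehicle wells and 100% = reference inhibitor wells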
luciferase ctr = firefly luciferase inhibition, HSP90 counter-screen; AID 1847; hit rate 48% among 2,300; purified native firefly luciferase, luminescence; shares compounds with HSP90 inh; inhibition, % at 5.9 µM;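 active = inhibition above the mean inhibition of all tested sample wells plus 3 SD, cut at about 10% in these data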;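 also: 0% = DMSO with luciferase and 100% = wells lacking luciferase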
Target sequence (P08659 whole entry, looked up): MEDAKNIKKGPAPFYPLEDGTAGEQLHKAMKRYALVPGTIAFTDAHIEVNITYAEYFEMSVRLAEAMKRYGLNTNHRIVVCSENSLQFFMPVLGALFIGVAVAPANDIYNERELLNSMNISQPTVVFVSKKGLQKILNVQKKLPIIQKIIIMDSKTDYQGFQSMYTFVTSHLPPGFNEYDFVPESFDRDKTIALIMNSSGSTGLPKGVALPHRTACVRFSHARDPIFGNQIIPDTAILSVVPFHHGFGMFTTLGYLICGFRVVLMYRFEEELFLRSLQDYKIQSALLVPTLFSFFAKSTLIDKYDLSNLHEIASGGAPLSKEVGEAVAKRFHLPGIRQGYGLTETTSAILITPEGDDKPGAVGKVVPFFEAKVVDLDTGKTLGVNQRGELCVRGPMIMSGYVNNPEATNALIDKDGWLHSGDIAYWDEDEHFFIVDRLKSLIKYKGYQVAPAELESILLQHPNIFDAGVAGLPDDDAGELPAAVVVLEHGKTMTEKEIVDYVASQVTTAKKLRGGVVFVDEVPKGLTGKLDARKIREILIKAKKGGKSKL
* = called active by the depositor; ? = inconclusive; / = no result given. Sampled rows, rich in hits. Any-hit rate of the full collection: about 4.9%.

SMILES	MPTP inh	Platelet DG rel	HSF1 inhib	HSF1 activator	dFosB act	HSP90 inh	HSP90 confirm	luciferase ctr
COc1cc(NC(=O)c2cc3ccccc3cc2O)c(OC)cc1Cl	27.0	-1.2	-5.1	5.4	10.9	-2.4	/	/
O=[N+]([O-])c1ccc(O)c(C=NN2CCCCC2)c1	1.1	/	/	/	/	/	/	/
Cc1cc(N2CCCC2)nc2ccccc12	-0.5	-0.1	-4.8	-15.8	-2.7	1.3	/	/
Cc1ccc(NC(=O)CSc2nc3ccccc3c(=O)n2CCCN2CCCCC2)cc1C	-3.3	-2.9	2.8	0.7	0.9	5.4	/	/
CCOc1c(Cl)cc(C(=O)Nc2cccc(C(=O)O)c2)cc1Cl	-1.4	2.3	18.3	41.5	-3.0	30.2*	47.4*	9.8*
Cc1ccc(/C=N\NC(=O)/C(=C\Nc2nccc(C)n2)NC(=O)c2ccccc2)cc1	1.9	15.1	-3.5	-4.0	-4.9	1.3	/	/
CC1(C)CN=C(N(Cc2ccccc2)C(=O)Nc2ccccc2)S1	3.0	-9.4	-6.2	-2.1	6.8	19.0*	29.4*	18.7*
COc1ccc(C2=NN(C(=O)c3cccs3)C(c3ccccc3O)C2)cc1 (configuration not stated)	8.3	16.8	22.0	29.2	10.8	8.1	/	/
O=C(Nc1cccc(-c2cn3c(n2)SCC3)c1)c1ccc2ccccc2n1	0.4	0.1	1.1	-5.7	-3.8	50.4*	30.8*	-1.1
Cc1cccc(-c2noc(C3CCCCC3)n2)c1	-2.5	0.7	14.8	37.5	0.7	64.5*	5.8	-12.4
N#CCC(=O)N/N=C\c1cccc(OC/C=C/c2ccccc2)c1	0.0	-18.8	-6.1	0.6	-11.2	21.4*	26.1*	-26.4
CC1CCC/C(=N/Nc2nc3ccccc3s2)C1 (configuration not stated)	-1.1	6.1	-21.9	-28.8	3.8	46.8*	25.0*	12.4*
O=[N+]([O-])c1ccc(N=Nc2c(O)[nH]c3ccc(F)cc23)cc1	1.6	19.1	9.1	28.1	1.7	0.7	/	/
COc1ccc(N=Nc2ccc3ccccc3c2)c(O)c1	2.1	8.7	-40.6	-55.5	-2.8	29.8*	53.4*	54.8*
Cc1cc(/C=N/Nc2ncnc(N)c2[N+](=O)[O-])c(C)n1-c1ccccc1	-0.6	67.4*	/	/	-4.1	76.3*	95.4*	91.6*
Cc1ccc(NC2CCCN(C(=O)Cc3nonc3C)C2)cc1C (configuration not stated)	0.5	-18.1	6.5	10.0	-5.8	-1.8	/	/
Brc1ccc(-c2noc(-c3ccccn3)n2)o1	-0.3	10.1	23.2	36.0	-10.3	11.3	/	/
O=C(Nc1nc2cc3c(cc2s1)OCO3)c1ccco1	1.4	22.2	/	/	2.3	25.1*	69.0*	67.8*
COCCNC(=O)c1c[nH]c2ccc(S(=O)(=O)N(C)c3ccc(C)c(C)c3)cc2c1=O	0.0	1.2	1.8	13.5	-23.9	2.9	/	/
CC(C)CC1C(=O)N(Cc2cn(Cc3ccco3)nn2)CCS(=O)(=O)N1Cc1ccc(-c2ccccc2)cc1 (configuration not stated)	-1.2	/	/	/	/	/	/	/
CC(C)(C)/C(O)=C/c1nc2cc(Cl)ccc2oc1=O	0.2	15.9	-2.4	-3.9	3.3	79.7*	80.6*	-14.3
CCOc1cccc(C(=O)Nc2ccc3c(c2)OCCO3)c1	-1.0	6.8	17.6	37.1	-6.7	19.4*	45.4*	27.1*
Cc1cc(C)c(NC(=O)Cn2nnc(C(=O)NCc3cccs3)c2N)c(C)c1	0.5	-2.5	-5.1	17.0	11.6	-1.0	/	/
COc1ccc2[nH]c(=O)c(CN(Cc3ccccc3)C(=S)NCC3CCCO3)cc2c1 (configuration not stated)	-1.6	-4.6	5.6	9.6	-4.4	1.4	/	/
CC1(C(=O)NS(=O)(=O)c2ccc3c(c2)CCO3)CCN1C(=O)C1(c2ccc(Cl)cc2)CCC1 (configuration not stated)	2.3	/	/	/	/	/	/	/
SMILES	MPTP inh	Platelet DG rel	HSF1 inhib	HSF1 activator	dFosB act	HSP90 inh	HSP90 confirm	luciferase ctr
Brc1ccc(-c2nc(-c3ccccn3)no2)o1	-0.3	-5.0	-3.7	1.6	-6.7	44.5*	60.0*	55.1*
O=C1C(Cl)=C(NCc2cccnc2)C(=O)c2ccccc21	0.4	1.0	32.5	39.9	4.3	18.2*	4.8	-3.3
Cc1cccc(NC(=O)CSc2nc3ccc(NC(=O)CSc4nnnn4-c4ccccc4)cc3s2)c1C	/	/	/	/	/	54.8*	22.4*	-9.5
CCOc1ccc(-c2cc(C(=O)N/N=C(\C)c3cccnc3)c3ccccc3n2)cc1	0.5	0.6	8.5	1.2	-14.0	28.3*	3.3	-23.1
Cc1ccc(CC(=O)Nc2cccnc2)cc1	1.5	-2.5	-0.7	2.0	-6.2	-0.1	/	/
O=C1C(Sc2ccccc2)=C[C@@]2(O)CC[C@@H](O)[C@]1(Sc1ccccc1)[C@H]2O	-1.1	/	/	/	/	/	/	/
Cc1cc(/C(N)=N/OC(=O)c2ccccc2Cl)no1	0.6	/	/	/	-4.2	24.8*	19.2*	48.8*
CN(C(=O)c1cccc(NC(=O)Cc2cccc(NC(=O)C3CCN(C(=O)c4ccccc4)CC3)c2)c1)C1CC1	-0.8	/	/	/	-7.8	/	/	/
Cc1ccc2oc(=O)c(/C=C(\O)c3ccco3)nc2c1	0.5	-39.8	3.6	-1.5	0.3	37.4*	37.0*	-23.3
O=C(COc1ccc(CO)cc1Cl)Nc1ccc(F)cc1	1.8	3.7	33.7	54.7*	1.0	36.8*	39.4*	35.9*
Cc1ccc(-c2onc3ccc(C=O)cc23)cc1	-1.4	1.4	-24.3	-32.8	-1.9	49.8*	12.1	-23.6
O=C(Nc1ncc([N+](=O)[O-])s1)c1ccc2c(c1)OCO2	30.3	80.4*	-31.5	-25.8	-5.1	76.0*	87.2*	76.1*
CCN(C(=O)CN1C(=O)NC2(CCCC2)C1=O)c1nc2c(C)cccc2s1	0.9	/	/	/	/	/	/	/
COc1cc(C(=O)NN=Cc2ccc(N(C)C)cc2)cc(OC)c1OC	0.8	/	/	/	/	/	/	/
N=C1/C(=C\c2coc3ccc(O)cc3c2=O)C(=O)N=C2SC=CN12	1.3	11.1	-3.5	-15.0	-26.5	-0.7	/	/
Cc1c(OCc2ccccc2)c(=O)ccn1Cc1ccccc1	-0.7	1.2	11.4	-3.6	2.6	19.5*	-7.0	-17.0
COc1cccc(N=Nc2ccc3ccccc3c2O)c1	8.8	16.0	-62.4*	-69.6	-54.8	27.7*	57.7*	57.5*
CC(C)C(=O)Nc1ccc(NC(=O)c2ccccn2)cn1	0.6	1.0	3.8	31.9	-1.8	37.4*	37.4*	26.6*
O=C(Nc1cc2nn(-c3ccccc3)nc2cc1Cl)c1ccco1	1.8	15.8	18.5	-4.6	3.2	-2.3	/	/
